Source: PubChem BioAssay (National Center for Advancing Translational Sciences (NCATS))
A selection: hits, their analogues and other compounds. The true share with any hit is near 12%.
BAZ2B block: BAZ2B (human) inhibition. Q9UIF8. AlphaScreen BAZ2B-H3K14Ac peptide displacement. Potency, µM (highest dose often 114 µM), for the others: at the highest dose activity change, negative = inhibition, actives largely listed as inhibitors. actives 4.4% (n = 360,000); further: on the % scale 0 is the no-effect control and ±100 the full control effect; nearly all actives have a fitted effect of over 60% in size
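In this displacement format the biotinylated H3(5-23) peptide acetylated at Lys14 serves as ligand at 50 nM, with BAZ2B at 50 nM in PBS pH 7.4 containing 0.01% Tween-20. Donor and acceptor beads are 10 ug/mL final.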
JMJD2A Tudor: inhibitors of human JMJD2A Tudor domain; AlphaScreen JMJD2A-Tudor / H3K4me3 peptide binding; O75164; Potency, µM (doses to about 114 µM), inactives show at the top dose activity change, negative = inhibition, hits mostly inhibitors; actives 4.4% (n = 390,000); further: on the % scale 0 is the no-effect control and ±100 the full control effect; nearly all actives have a fitted effect of over 50% in size
PLK1 PBD block: PLK1 (human) polo-box domain binding inhibition; P53350; Plk1 PBD binding of FITC phosphopeptide, fluorescence polarization; Potency, µM, for inactives: max response, negative = inhibition, usual class: inhibitors; actives 2.8% (n = 360,000); AID 720504; further: series mostly up to about 57 µM; on the % scale 0 is the no-effect control and ±100 the full control effect; nearly all actives have a fitted effect of over 65% in size
G9a inh: G9a (human) methyltransferase inhibition | Q96KQ7 | Potency, µM (highest dose often 102 µM), for inactives: at the highest dose activity, negative = inhibition, most hits filed as inhibitors | actives 8.8% (n = 350,000) | G9a H3K9 monomethylation, AlphaScreen, 2 h; further: on the % scale 0 is the no-effect control and ±100 the full control effect; nearly all actives have a fitted effect of over 75% in size
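AlphaScreen read-out: biotin-H3K9 peptide (500 nM) methylation by 20 nM enzyme with 20 uM SAM, 2 h at room temperature after 15 min compound preincubation; anti-monomethyl H3K9 antibody plus donor/acceptor beads, 10 min dark.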
Sfp inh: Sfp phosphopantetheinyl transferase inhibition; Q9F4F7; actives 3.5% (n = 310,000); Potency, µM, without a hit: largest response in the series, negative = inhibition, hits mostly inhibitors; Biochemical Sfp PPTase activity, qHTS; AID 1490;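 further: the enzyme is Sfp with the accession as filed and its product quenches rhodamine fluorescence; 0% = enzyme reaction without inhibitor and -100% = no enzyme wells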
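Sfp 15 nM + cpd, 15 min RT; start w/ rhodamine-CoA 5 uM, BHQ-2-YbbR 12.5 uM (final); 50 mM Hepes pH 7.6, 10 mM MgCl2, 0.01% NP-40, 0.01% BSA; read 525/598 nm at 0 and 30 min.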
HP1b chromo inh: HP1-beta chromodomain-methylated histone interaction inhibition. AID 540317. AlphaScreen HP1-beta / biotin-H3K9me3 peptide binding. actives 0.56% (n = 390,000). P83916. Potency, µM (doses to about 114 µM), for inactives: top-dose activity change, negative = inhibition, most hits filed as inhibitors; further: nearly all actives have a fitted effect of over 70% in size
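HP1-beta protein (50 nM final) preincubated 30 min at room temperature with biotinylated H3(1-18)K9me3 peptide (50 nM) in PBS pH 7.4, 0.01% Tween-20, then compound added for 30 min. AlphaScreen streptavidin donor/nickel chelate acceptor beads (10 ug/mL final), 30 min dark, luminescence read.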
The depositor's hits bear a star; ? = inconclusive; · = no result shown; ! = repeats disagree; [ ] = remark or other dose. The call rests on the fitted dose curve; in most records, active means well fitted curve in the direction sought with a large enough effect; inconclusive means small, poorly fitted or top-dose-only effect, or another doubt; inactive means no such curve, though single readings can be large; an effect the other way counts as inactive or inconclusive. Potency means the concentration at half of the fitted maximal effect.

SMILES	BAZ2B block	JMJD2A Tudor	PLK1 PBD block	G9a inh	Sfp inh	HP1b chromo inh
S=c1[nH]nc(COc2ccc(Cl)cc2)o1	-5%	79µM*	?	4µM*	?	7%
COc1ccc(-n2c(=O)[nH]cc(C(=O)Nc3ccc4c(c3)OCCO4)c2=O)cc1OC	-15%	3%	-4%	?	12%	23%
O=C(Oc1ccc(Br)cc1C(=S)N1CCOCC1)c1ccc([N+](=O)[O-])cc1[N+](=O)[O-]	?	?	6µM*	8.9µM*	50µM*	?
CCc1ccc(C(=O)CN2C(=O)NC3(CCc4ccccc43)C2=O)cc1 (configuration not stated)	8%	-11%	-12%	14%[59 µM]	·	28%
CCn1c(COc2ccccc2)nnc1SCC(=O)c1cccc([N+](=O)[O-])c1	-34%	?	-26%	40µM*	-2%	-5%
O=C(CCS(=O)(=O)c1ccccc1)Nc1nc(-c2ccccn2)cs1	·	89µM*	-17%	·	·	30%
CN1CCN(S(=O)(=O)c2cccc(C(=O)N3CCN(c4ccccc4)CC3)c2)CC1	·	2%	3%	·	·	22%
CCOc1ccccc1CNS(=O)(=O)c1ccc2c(c1)oc(=O)n2C	9%	?	27µM*	?	4%	19%
CCCCn1c(Cc2ccccc2)n[nH]c1=S	-3%	4µM*	-15%	13µM*	?	?
CCOC(=O)c1[nH]cnc1C(=O)N[C@@H](C)c1ccccc1	56µM*	-20%	3%	7%[0.501 µM]	·	33%
COc1ccccc1Sc1ccccc1/C=N/NC(N)=O	-2%	-1%	1%	50µM*	2%	43%
CCCc1ccc(-c2c(C)sc(N)c2C#N)cc1	?	-29%	-18%	40µM*	35µM*	?
COn1c(=O)c(-c2ccc(Cl)cc2)[n+]([O-])c2ccccc21	8%	13%	-18%	-8%[59 µM]	9%	42%
O=C(COC(=O)c1ncc(Cl)c(Cl)c1Cl)NC1CCCCCC1	23%	-3%	-4%	40µM*	·	19%
COC(=O)CCC(=O)OC1(C)C(=O)C=C2C=C(C3CC3)N(CCCOC(C)C)C=C2C1=O (configuration not stated)	-6%	-19%	30µM*	-2%[12.7 µM]	9%	27%
OC1CC2CCC(C1)N2CCCN1c2ccccc2Sc2ccc(Cl)cc21 (configuration not stated)	·	?	3%	·	·	-4%[57 µM]
C=CCn1c(=S)[nH]c2sccc2c1=O	3%	?	-18%	13µM*	-38%	15%
COc1cccc(NC2=Nc3cccc4cccc2c34)c1	40µM*	45µM*	13%	?	7%	-36%
COc1cc(SC)ccc1C(=O)N1CCN(c2ccccc2)CC1	0%	-20%	-6%	9%	15%	11%
CCCCN(C(=O)C1CCCC1)c1c(N)n(CC(C)C)c(=O)[nH]c1=O	1%	-31%	-5%	3%[12.7 µM]	·	37%
CC(=O)Nc1ccc(NC(=S)NC(=O)/C=C/c2ccco2)cc1	?	?	?	2%[0.501 µM]	-28%	7%
CCOC(=O)CSc1nc2c(sc3ccccc32)c(=O)n1Cc1ccc(OC)cc1	3%	-8%	·	9%[59 µM]	·	22%
CCC(C)Sc1nnc(CSc2nc(C)cc(C)n2)n1C (configuration not stated)	4%	-11%	-5%	1%	4%	5%
C=Cc1ccc(Cn2c(C(=O)O)c(CNCc3ccccc3)c3ccc(OC)cc32)cc1	?	-36%	·	?	·	0%
C(=N\NC1=Nc2cccc3cccc1c23)/c1ccccc1	?	-29%	?	-5%[59 µM]	?	-11%
SMILES	BAZ2B block	JMJD2A Tudor	PLK1 PBD block	G9a inh	Sfp inh	HP1b chromo inh
COc1ccc(-c2noc(-c3ccc4c(c3)OCO4)n2)cc1	6%	-14%	-1%	23%[59 µM]	15%	23%
COc1cc(N)c(C(=O)c2nccc3cc(OC)c(OC)cc23)cc1OC	-12%	-35%	-17%	·	15%	1%
NC(=O)CC[C@H](NC(=O)c1ccc(F)cc1)C(=O)OCC(=O)NCc1ccc(F)cc1	0%	14µM*	?	-3%	23%	-9%
Cc1ccc2[nH]c(=O)c(NC(N)=S)nc2c1	2%	-25%	-4%	?	-19%	12%
CCOC(=O)c1c(C)oc2c1c(C=NCCO)c(O)c1ccccc12	-39%	?	-21%	50µM*	50µM*	-2%
CCCCn1c(SCC(=O)c2ccc(O)cc2O)nc2cc(S(N)(=O)=O)ccc21	-11%	-24%	-12%	-11%	-22%	3%
CNc1oc(Cc2ccccc2)nc1S(=O)(=O)c1ccccc1	4%	3.2µM*	2.7µM*	?	50µM*	?
COc1ccc(C2=Nn3c(nnc3-c3ccccn3)SC2)cc1OC	20µM*	45µM*	-4%	?	-17%	47%
CCN1CCN(c2ccc(NC(=O)COc3ccccc3Cl)cc2)CC1	-2%	-18%	-9%	-26%	5%	16%
COc1cc2c(cc1OC)CN(C(=O)c1ccc(N3CCCC3)c([N+](=O)[O-])c1)CC2	45µM*	50µM*	1%	16%[2.33 µM]	·	?
COc1ccc(N2CCN(C(=O)c3ccc(Cn4nc(C)c([N+](=O)[O-])c4C)o3)CC2)cc1	?	-34%	-5%	3.5µM*	17%	-9%
Cc1cc(NC(=O)CN(C)CCOc2ccccc2)ccc1Br	35µM*	0.79µM*	-2%	12%	-29%	?
CN1CCCN(S(=O)(=O)c2ccc3ccccc3c2)CC1	1%	-23%	-17%	?	19%	30%
O=[N+]([O-])c1ccc2nc(NN=Cc3ccc(O)cc3)sc2c1	·	-26%	-3%	·	·	-14%
